# Assay results as given in PubChem BioAssay (NCI).
# Several values for one entry are separate records, joined by “and”; a condition that tells them apart may be missing. Identical values can stand only once. Compounds without any hit were thinned out: in the full panel of roughly 83,000, 20% have a hit.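 Growth was measured after 48 h exposure to one concentration of compound in 96-well plates. Values under 10 count as active.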 A number with no mark means an inactive call. Activity calls are given as the source filed them.
# Tested on: MDA-MB-468 breast
# Assay: NCI-60 one-dose screen, 48 h (100 = growth as untreated, 0 = no growth, -100 = all killed)
# Conditions: 10 µM unless noted
row,SMILES,growth
1,N#Cc1cccc(NC(=O)c2oc3ccccc3c2-c2cnn(-c3ccccc3)c2)c1,66.6% [50 µM]
2,Cc1cc(C)n(Nc2nc3ccccc3[nH]c2=O)c(=O)c1C#N,90.8%
3,CCN(C)c1ccccc1,113%
4,c1ccc([P+](c2ccccc2)(c2ccccc2)c2ccc3c4ccc([P+](c5ccccc5)(c5ccccc5)c5ccccc5)c5cccc(c6cccc2c63)c54)cc1,-10.9% (active)
5,Cc1cc(N(CCCNc2ccnc3cc(Cl)ccc23)Cc2ccco2)nc(N2CCOCC2)n1,80.3%
6,CC(=O)N1c2ccccc2NC2=C(C(=O)N(C)C2(C)C)C1C (stereo not given),19.2%
7,CCOC(=O)C1CCN(S(=O)(=O)/N=C2/NC(=O)NC2=C(Cl)Cl)CC1,-22.2% (active)
8,CC1CCC(C(C)C)C(NNC(N)=O)C1 (stereo not given),94.9%
9,CCCCCCC12CCC(=O)N1CCc1cncn12 (stereo not given),85%
10,O=C(Cc1ccc(F)cc1)c1ccccc1,127%
11,COc1c(NC[C@H]2OC(O)[C@H](O)[C@@H](O)[C@@H]2O)c(=O)c1=O (stereo not given in full),94.1%
12,NC1CCC(Nc2nc(NCc3ccc(-c4ccco4)nc3)c3ncn(C4CCCC4)c3n2)CC1 (stereo not given),-54.3% (active)
13,CCCCCOC(=O)c1cccc(NC(=O)CN(CC)CC)c1,106%
14,CCN(CC)c1cc(C)c2cc(NC(=O)c3cccc(OC)c3)ccc2n1,83.9%
15,CNC(=O)c1ccccc1CC1(O)c2ccccc2Oc2ccccc21,42.9%
16,COC(=O)c1ccc2c(c1)nc(-c1ccc(O)c(OC)c1)n2-c1cc(C(C)(C)C)[nH]n1,104%
17,C#CCNCCCN1C(=O)c2ccc3c4c(ccc(c24)C1=O)C(=O)N(CCCNCC#C)C3=O,-85.6% (active)
18,Cn1cc(-c2nonc2-c2c[nH]c3ccccc23)c2cc(Br)ccc21,59.5%
19,COc1ccc(C2C3=C(COC3=O)N(CCO)c3cc4c(cc32)OCCO4)cc1 (stereo not given),32.9%
20,O=C1NN(C(=O)c2ccc(Cl)cc2)C(c2ccccc2)=N/C1=C\c1cn(-c2ccccc2)nc1-c1ccccc1,81.9%
21,O=S(=O)(NCCCNc1nccc(-c2c(-c3ccc(O)cc3)nc3sccn23)n1)c1ccc(F)cc1,-19.2% (active)
22,CCCCC1=C(P(=O)(O)O)N[C@H](C(=O)O)CS1,89.1%
23,Nc1ccc(S(=O)(=O)c2ccc(N)cc2)cc1,97.5% and 101%
24,CCN1CCN(S(=O)(=O)c2oc(-c3ccc(Cl)cc3)nc2C#N)CC1,24%
25,O=C1OCC2=C1C(c1cccc(Br)c1)c1cc3c(cc1N2CCO)CCC3 (stereo not given),-3.99% (active)
